Screening data deposited in PubChem BioAssay by National Center for Advancing Translational Sciences (NCATS).
Rows were chosen to be rich in hits. Some 19% of all compounds tested hit in one or more screens of this group.
DT40 TDP1 CPT: DT40-hTDP1 cell growth loss with CPT. chicken DT40 Tdp1-/-;hTDP1 cells + 20 nM CPT, ATP luminescence, 48 h. Potency, µM (highest dose often 46.2 µM), for inactives: top-dose activity change, negative = growth inhibition, usual class: inhibitors. hit rate 12% among 420,000. AID 686979; note: potency is the fitted concentration of half-maximal effect; % is set by controls: 0 for no effect and ±100 for the full control effect; nearly all actives have a fitted effect of over 55% in size
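Chicken DT40 Tdp1-/- cells complemented with human TDP1, 400 cells/well, exposed to compounds plus 20 nM camptothecin for at least 48 h at 37 C; viability read as ATP content by CellTiter-Glo luminescence.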
TGFb SMAD3 inh: TGF-b pathway inhibition; Potency, µM (titrated, usually from 46.1 µM), without a hit: top-dose activity, negative = inhibition, usual class: inhibitors; hit rate 1.2% among 410,000; HepG2 CAGA-GFP TGF-b/SMAD3 reporter, GFP fluorescence, 18 h; TGF-beta stimulated, 500 pg/mL final; note: potency is the fitted concentration of half-maximal effect; % is set by controls: 0 for no effect and ±100 for the full control effect; nearly all actives have a fitted effect of over 65% in size
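Inhibition was scored as loss of TGF-beta-induced (500 pg/mL final, 18 hours, 37 degrees C) GFP in HEPG2 cells carrying a CAGA-GFP reporter, in DMEM with 1% FBS. Well GFP was summed per cell; Activity was normalised to unstimulated and stimulated DMSO wells, then concentration-response fitting.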
ASM inhibitor: blocks human secretory acid sphingomyelinase; P17405; placental ASM, HMU-PC fluorogenic substrate, 60 min; Potency, µM (highest dose often 57.5 µM), inactives show top-dose activity change, negative = inhibition, usual class: inhibitors; hit rate 0.006% among 340,000; AID 504937; note: potency is the fitted concentration of half-maximal effect
Target sequence (P17405 47-631 limits assumed): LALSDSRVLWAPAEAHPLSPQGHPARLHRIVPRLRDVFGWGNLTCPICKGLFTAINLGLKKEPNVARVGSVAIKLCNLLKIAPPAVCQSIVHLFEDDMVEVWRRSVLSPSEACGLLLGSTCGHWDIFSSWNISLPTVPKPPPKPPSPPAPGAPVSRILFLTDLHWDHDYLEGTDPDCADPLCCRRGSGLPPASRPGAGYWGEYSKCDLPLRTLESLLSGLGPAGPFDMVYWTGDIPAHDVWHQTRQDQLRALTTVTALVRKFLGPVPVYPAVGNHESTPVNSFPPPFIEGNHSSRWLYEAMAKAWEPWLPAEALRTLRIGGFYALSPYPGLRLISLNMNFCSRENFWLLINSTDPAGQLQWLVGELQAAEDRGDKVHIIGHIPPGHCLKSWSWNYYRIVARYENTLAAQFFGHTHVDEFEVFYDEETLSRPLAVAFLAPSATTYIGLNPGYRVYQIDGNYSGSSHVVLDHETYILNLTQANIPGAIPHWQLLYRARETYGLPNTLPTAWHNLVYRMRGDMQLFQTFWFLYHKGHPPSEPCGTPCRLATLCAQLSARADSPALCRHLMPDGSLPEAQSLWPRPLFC
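qHTS format. ASM enzyme prepared from human placenta hydrolyses the fluorogenic substrate HMU-PC0 (9 uM final) over 60 min at 37 °C after a 10 min compound preincubation.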
IL-1B inflam inh: inflammasome signaling inhibition, IL-1 beta readout; AID 743279; hit rate 4.7% among 360,000; activity change, % at 57.5 µM; THP-1 LPS/ATP IL-1B secretion, AlphaLISA, 16 h; stronger effect = lower value; in the data active = activity change below about -50%; inconclusive = mostly about -30% to -49%; note: % is set by controls: 0 for no effect and ±100 for the full control effect
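THP-1 cells pretreated 1 hr with compounds (up to 57.5 uM final), then stimulated with LPS (250 ng/mL final) plus ATP (1.25 mM final); secreted IL-1B measured by AlphaLISA after 16 hr, decreased signal indicating inhibition.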
HepG2 viability: counter-screen for TGF-b inhibitors: cytotoxicity in HepG2 cells; HepG2 CAGA-GFP viability, ATP luminescence, 18 h; Potency, µM (top dose mostly 46.1 µM), without a hit: at the top dose activity change, negative = cytotoxicity, usual class: cytotoxic; hit rate 0.76% among 410,000; AID 588856; note: potency is the fitted concentration of half-maximal effect
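HepG2 CAGA-GFP cells (1000/well, DMEM with 1% FBS) received compound, then TGF-beta at 500 pg/mL final, and were incubated 18 hours at 37 degrees C. Viability was read by CellTiter-Glo luminescence. Media-only wells were set as complete cell-killing and DMSO as no toxicity.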
TDP1 cell noCPT: qHTS for Inhibitors of human tyrosyl-DNA phosphodiesterase 1 (TDP1): qHTS in cells in absence of CPT; AID 686978, 2013; Potency, µM (doses to about 46.2 µM), inactives show top-dose activity change, negative = growth inhibition, actives largely listed as inhibitors; hit rate 15% among 420,000; DT40 Tdp1-/- hTDP1 cells, no CPT, ATP luminescence, 48 h; note: potency is the fitted concentration of half-maximal effect; % is set by controls: 0 for no effect and ±100 for the full control effect; nearly all actives have a fitted effect of over 55% in size
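No-CPT arm: Tdp1-/-;hTDP1 DT40 cells (400/well) plus compounds, incubated ≥48 hr at 37 °C. Readout CellTiter-Glo luminescence.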
The depositor's hits bear a star. Unless noted, calls come from the whole dose curve; as a rule, active = well fitted curve in the direction sought with a large enough effect; inconclusive = small, poorly fitted or top-dose-only effect, or another doubt; inactive = no such curve, though single readings can be large; an effect the other way counts as inactive or inconclusive.

`CCOc1ccc(C(=O)Nc2ccc(-c3nc4ccccc4[nH]3)cc2)cc1[N+](=O)[O-]` gave DT40 TDP1 CPT 21µM*, TGFb SMAD3 inh 4%, ASM inhibitor 4%, IL-1B inflam inh 2, HepG2 viability 13% and TDP1 cell noCPT 18µM*.
Screening O=[N+]([O-])c1cccc2[nH]cnc12 returned DT40 TDP1 CPT 1%, TGFb SMAD3 inh -20%, HepG2 viability -36% and TDP1 cell noCPT -2%.
`CCOc1ccc(-n2nc3ccc(NC(=O)CC)cc3n2)cc1` gave DT40 TDP1 CPT -1%, TGFb SMAD3 inh -12%, ASM inhibitor 42%, IL-1B inflam inh -13, HepG2 viability 11% and TDP1 cell noCPT -13%.
For OC1(c2ccccc2)CC(c2ccccc2)c2ccccc2O1 (stereo unspecified) the results were DT40 TDP1 CPT -25%, TGFb SMAD3 inh inconclusive, ASM inhibitor -8%, IL-1B inflam inh -99*, HepG2 viability 22µM* and TDP1 cell noCPT inconclusive.
For CCC1CN(C(=O)N2CCC(C(=O)NCc3ccccc3OC)CC2)c2ccccc2O1 (stereo unspecified) the results were DT40 TDP1 CPT inconclusive, TGFb SMAD3 inh -25%, ASM inhibitor -2%, IL-1B inflam inh -1, HepG2 viability -16% and TDP1 cell noCPT inconclusive.
`COc1cccc(NC(=O)CSc2nc3c(sc4ccccc43)c(=O)n2CCCN2CCCC2)c1` gave DT40 TDP1 CPT inconclusive, TGFb SMAD3 inh inconclusive, ASM inhibitor -4%, IL-1B inflam inh inconclusive, HepG2 viability -75% and TDP1 cell noCPT 10µM*.
C(=C\c1ccnc2ccccc12)/c1ccc(N2CCNCC2)cc1 was read as DT40 TDP1 CPT inconclusive, TGFb SMAD3 inh inconclusive, HepG2 viability -49% and TDP1 cell noCPT 14µM*.
Screening Cn1c(SCc2ccccc2)nnc1-c1ccc2c(c1)OCO2 returned DT40 TDP1 CPT 15%, TGFb SMAD3 inh inconclusive, ASM inhibitor -2%, IL-1B inflam inh -20, HepG2 viability 3% and TDP1 cell noCPT inconclusive.
`CCCCn1c(N)c(N(C)C(=O)c2cccc(-n3cnnn3)c2)c(=O)[nH]c1=O` gave DT40 TDP1 CPT 4%, TGFb SMAD3 inh -2%, ASM inhibitor 6%, IL-1B inflam inh -1, HepG2 viability -2% and TDP1 cell noCPT 14%.
`CCOC(=O)C1CCN(CC(=O)Nc2c(C(=O)OC)[nH]c3ccc(Cl)cc23)CC1` gave DT40 TDP1 CPT 23µM*, TGFb SMAD3 inh 3%, ASM inhibitor 1%, IL-1B inflam inh 7, HepG2 viability 2% and TDP1 cell noCPT 10µM*.
For CCOc1ccc(NC(=O)Nc2cccs2)cc1 the results were DT40 TDP1 CPT 10µM*, TGFb SMAD3 inh -9%, ASM inhibitor -1%, IL-1B inflam inh -11, HepG2 viability -46% and TDP1 cell noCPT 18µM*.
CCc1nn2c(=O)cc(COC(=O)COc3ccc(OC)cc3)nc2s1 was read as DT40 TDP1 CPT -28%, TGFb SMAD3 inh -29%, HepG2 viability -16% and TDP1 cell noCPT 7%.
Screening O=C(Nc1ccccc1Cl)c1cc(C2CCCN(C(=O)c3ccc4c(c3)CCO4)C2)on1 (stereo unspecified) returned DT40 TDP1 CPT 13µM*, TGFb SMAD3 inh -9%, IL-1B inflam inh 33, HepG2 viability -22% and TDP1 cell noCPT 15µM*.
CCCCNC(=S)N=Nc1c(O)n(Cc2ccccc2)c2ccccc12 was read as DT40 TDP1 CPT 16µM*, TGFb SMAD3 inh 18%, ASM inhibitor -13%, IL-1B inflam inh -27, HepG2 viability 3% and TDP1 cell noCPT 2.6µM*.
For CC(C)(C)NC(=O)N1CCN(c2ncccc2C(F)(F)F)CC1 the results were DT40 TDP1 CPT -6%, TGFb SMAD3 inh 15%, ASM inhibitor 2%, IL-1B inflam inh 24, HepG2 viability 18% and TDP1 cell noCPT -18%.
COc1ccc(Oc2ncc3nc(-c4cn(C)c5ccccc45)c(=O)n(C)c3n2)cc1 was read as DT40 TDP1 CPT -10% and TDP1 cell noCPT -9%.
Clc1ccc(-c2cn3ccccc3n2)cc1 was read as DT40 TDP1 CPT -11%, TGFb SMAD3 inh inconclusive, ASM inhibitor 5%, IL-1B inflam inh 96, HepG2 viability -34% and TDP1 cell noCPT -21%.
`O=C(C1CCN(S(=O)(=O)c2cccc3nsnc23)CC1)N1CCc2ccccc21` gave DT40 TDP1 CPT inconclusive, TGFb SMAD3 inh -18%, ASM inhibitor -1%, IL-1B inflam inh -1, HepG2 viability -6% and TDP1 cell noCPT inconclusive.
Screening COC(=O)c1c(-c2ccccc2)noc1-c1ccccc1 returned DT40 TDP1 CPT 10%, TGFb SMAD3 inh inconclusive, ASM inhibitor 6%, IL-1B inflam inh 22, HepG2 viability -21% and TDP1 cell noCPT 5%.
`CC(=O)c1cnn(-c2c(Cl)cc(Cl)cc2Cl)c1C` gave DT40 TDP1 CPT 16µM*, TGFb SMAD3 inh -33%, ASM inhibitor 3%, IL-1B inflam inh 10, HepG2 viability -17% and TDP1 cell noCPT 18µM*.
Screening O=C(NC1CC1)c1ccc(Cn2c(SCc3ccc(F)cc3)nc3cccnc32)cc1 returned DT40 TDP1 CPT -30%, TGFb SMAD3 inh inconclusive, HepG2 viability -20% and TDP1 cell noCPT -29%.
Screening Cn1c(=O)c2c(nc(Br)n2Cc2nnc(N)s2)n(C)c1=O returned DT40 TDP1 CPT 14%, TGFb SMAD3 inh 1%, ASM inhibitor 7%, IL-1B inflam inh -14, HepG2 viability 30% and TDP1 cell noCPT 11%.
`O=C(O)c1cc(O)c2c(c1)[C@H]([C@H]1c3cc(C(=O)O)cc(O)c3C(=O)c3c(O[C@@H]4O[C@H](CO)[C@@H](O)[C@H](O)[C@H]4O)cccc31)c1cccc(O[C@@H]3O[C@H](CO)[C@@H](O)[C@H](O)[C@H]3O)c1C2=O` gave DT40 TDP1 CPT -21% and TDP1 cell noCPT -11%.
For COc1ccc(CCNC(=O)CCc2nnc(Cc3ccc4c(c3)OCO4)o2)cc1 the results were DT40 TDP1 CPT 23µM*, TGFb SMAD3 inh 14%, ASM inhibitor -2%, IL-1B inflam inh inactive, HepG2 viability 0% and TDP1 cell noCPT 18µM*.
